NSD2 inh: NSD2 (human) methyltransferase inhibition | NSD2 peptide methylation, AlphaScreen, 120 min | inhibition, % at 12.5 µM | AID 743445 | actives 0.54% (n = 310,000); in the data active means inhibition above about 50%
HIV Env fusion: inhibitors of HIV Env-mediated cell fusion | HeLa-JRFL Env/CEM21 cell fusion, luciferase | inhibition, % at 12.3 µM | actives 1.1% (n = 360,000) | AID 651610;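 active means mean replicate inhibition score of at least 50 and every replicate individually at or above 50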;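 further: 0% = plate neutral controls and 100% = maraviroc near 300 nM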
PGC1a acetyl inh: PGC1a acetylation modulation, inhibitor mode; U2OS PGC1a acetylation, AlphaScreen anti-acetyl-lysine; with virally co-expressed GCN5 acetyltransferase; inhibition, % at 15.6 µM; actives 0.17% (n = 350,000);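 active means every replicate shows inhibition of at least 40%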;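 further: 0% = neutral control wells and 100% = positive control wells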
AF4-AF9 inh: blocks AF4 peptide binding to human AF9. inhibition, % at 10 µM. P42568. actives 0.47% (n = 350,000). AlphaScreen, biotin-AF4 peptide binding to FLAG-AF9;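 active means every replicate reaching a set inhibition limit, whatever the replicate mean, cut at about 25% in these data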;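 further: 0% = plate neutral control median and 100% = total signal loss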
INS-1E GSIS act: GLuc luminescence reporter in INS-1E cells, primary screen for activators of glucose-dependent secretion of insulin | INS-1E GLuc reporter insulin secretion, 2-3 h | activation, % at 16.6 µM | actives 0.61% (n = 370,000) | AID 743287;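 active means lowest replicate activation of at least 40%, so every replicate reaches that level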;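 further: 0% = median of neutral control wells and 100% = median of IBMX positive control wells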
* hit, by the source's call; ? = inconclusive; · = no result shown; [ ] = another dose, or the depositor's remark. This is a sample that favours compounds with a hit; in the whole collection about 2.1% have one here.

SMILES	NSD2 inh	HIV Env fusion	PGC1a acetyl inh	AF4-AF9 inh	INS-1E GSIS act
Cc1ccc(S(=O)(=O)N(C)C[C@H]2Oc3ccc(NS(=O)(=O)c4ccc(Cl)cc4)cc3C(=O)N([C@@H](C)CO)C[C@@H]2C)cc1	·	11[16.7 µM]	-11	0	-31
COc1cc(NC(=O)CSc2nc3ccccc3cc2C)c(C(=O)O)cc1OC	0	20	·	·	5
COc1cccc(OC)c1C(=O)OCC(=O)NCC(C)C	-1	-25	4	-1	43*
COc1ccc(CNC(=O)C2CCN(C(=O)[C@@H](CC(C)C)NC(=O)OC(C)(C)C)CC2)cc1	-5	·	-10	-1	·
O=C(O)c1cccc(N2C(=O)c3ccc(C(=O)c4cccc([N+](=O)[O-])c4)cc3C2=O)c1	4	-12	12	2	-15
COc1ccc(-c2nc3cc(NC(=O)Cc4ccc(OC)c(OC)c4)ccc3o2)cc1	0	63*	13	·	·
NC(Cc1ccc(F)cc1)c1csc(Nc2ccc(C(F)(F)F)cn2)n1 (centres undefined)	·	71*	0	3	-29
Cc1ccc(OCc2nnc(SCc3nc4ccccc4[nH]3)n2Cc2ccco2)cc1	·	·	16	·	-43
COc1ccc(OCCCC(=O)OCC(=O)Nc2c(C)nn(-c3ccccc3)c2C)cc1	1	·	85*	-1	19
CC(C)CN(C(=O)C1CCCCC1)C1CCS(=O)(=O)C1 (centres undefined)	·	16	·	-3	41*
CN(Cc1ccc(F)cc1)C(=O)c1cccc(S(=O)(=O)N2CCN(c3ccc(F)cc3)CC2)c1	0	57*	·	-2	-27
CCOC(=O)c1cnc(-n2nc(C)cc2C)nc1NC1CCCCC1	-1	105*	-3	·	·
CCN(c1ccccc1)S(=O)(=O)c1cccc(C(=O)NCC(c2ccco2)N2CCCC2)c1 (centres undefined)	0	-5	6	0	-22
COc1ccc(-n2c(CNc3ccc(C)cc3)nnc2SCc2ccccc2)cc1	4	11	-3	·	-34
COc1ccc(/C=C2/S/C(=N/S(=O)(=O)Cc3ccccc3)NC2=O)cc1OC	·	-13	3	-38	79*
CN1CCN(CCCN2c3ccccc3Sc3ccc(Cl)cc32)CC1	·	-84	-31	36*	·
COc1ccc(CN2CC3(C2)CN(C(=O)CN(C)C)[C@@H](CO)c2[nH]c4cc(OC)ccc4c23)cc1	·	-24[16.7 µM]	·	9	28
CN(C)c1ccc(Sc2ccc3nc(N)nc(N)c3c2)cc1	·	28	46*	13	16
S=c1[nH]nc(-c2cccnc2)n1/N=C/c1ccc(Br)s1	0	20	·	·	-14
Cc1ccccc1S(=O)(=O)N1C[C@H](O)COC[C@H]2O[C@@H](CC(=O)NCc3ccccc3Cl)CC[C@@H]21	·	57*[16.7 µM]	-8	4	1
CC1CCCC=CC2CC(OC(=O)CN(C)C)CC2C(O)C=CC(=O)O1 (centres undefined)	4	62*	67*	-2	·
O=C(N/N=C/c1ccncc1)c1cccc([N+](=O)[O-])c1	10	-7	·	-2	11
CCN1CCN(C(=O)c2ccc3c(c2)N(Cc2ccccc2)C(=O)c2ccccc2S3=O)CC1 (centres undefined)	·	26	-7	49*	-8
COc1ccc([C@@H]2[C@@H]3C(=O)N(C(C)(C)C)C(=O)[C@@H]3[C@]3(C)C(=O)N(c4ccc(C(F)(F)F)cc4)C(=O)N23)cc1	·	66*	-13	1	-15
COc1cccc(C(=O)N2CCCc3ccccc32)c1	-3	-3	·	·	·
SMILES	NSD2 inh	HIV Env fusion	PGC1a acetyl inh	AF4-AF9 inh	INS-1E GSIS act
COc1ccc(-c2ccc3c(c2)S(=O)(=O)c2cccc(C(=O)N4CCN(c5ccc(Cl)cn5)CC4)c2C3=O)cc1OC	·	25	·	-1	-3
CC(=O)C1=CCC(c2ccccc2)N(S(=O)(=O)c2ccccc2C)C1 (centres undefined)	·	11	3	1	-6
C[C@@H]1CN([C@H](C)CO)C(=O)Cc2cc(NC(=O)NC3CCCCC3)ccc2O[C@H]1CN(C)S(=O)(=O)c1ccccc1	·	·	-7	1	-1
CC(=O)NC[C@H]1O[C@@H](n2ccc(N)nc2=O)[C@H](O)[C@@H]1O	·	·	5	-6	3
N#Cc1ccc(-c2ccc([C@@H]3[C@@H]4CN(S(=O)(=O)c5ccc(-c6ccccc6)cc5)C[C@H]3N4)cc2)cc1	·	·	85*	-2	6
CCCCN(CCCC)C(=O)C1(P(=O)(c2ccccc2)c2ccccc2)CCC1	-2	60*	12	3	-30
CC=Cc1ccc2n(c1=O)C[C@H]1[C@H](CO)[C@@H](C(=O)NCC(F)(F)F)[C@@H]2N1C(=O)CC (mixture of isomers)	·	·	20	2	7
COc1ccc2c(c1)C1OCCC1C(c1ccco1)N2 (centres undefined)	5	·	-2	·	·
C[C@@H]1CN([C@@H](C)CO)C(=O)Cc2cc(NC(=O)Nc3cccc4ccccc34)ccc2O[C@@H]1CN(C)C(=O)NC1CCCCC1	·	0[16.7 µM]	-2	-25	-6
CSc1nsc(SC)c1NC(=O)Nc1ccccc1C	-6	-7	103*	-1	3
CCCCOc1ccc(C(=O)C(CN2CCOCC2)c2ccccc2)cc1 (centres undefined)	8	·	80*	·	·
O=C(c1ccc(NC2=NC3CS(=O)(=O)CC3S2)cc1)N1CCN(c2ccccc2F)CC1 (centres undefined)	·	-4	·	48*	8
Cc1cc(C)n2nc(NCc3cccc(Br)c3)nc2n1	0	106*	·	·	·
CCC(CC)c1nnc(NC(=O)CCc2ccc(OC)cc2)s1	1	3	-3	1	6
CCCCCCc1cc2cc(-c3nnc(-c4ccccc4OC)o3)c(=O)oc2cc1O	·	88*	·	·	·
O=C(COC(=O)c1cccnc1Cl)Nc1cc(S(=O)(=O)N2CCCCCC2)ccc1Cl	-1	19	·	0	42*
COc1ccccc1OCC(=O)OC/C(O)=C(\C#N)c1nc2ccccc2[nH]1	8	-9	13	0	-2
C[C@@H]1CN([C@H](C)CO)C(=O)c2cc(NS(=O)(=O)c3ccc(F)cc3)ccc2O[C@@H](C)CCCCO[C@@H]1CN(C)C(=O)c1ccccc1	·	32[16.7 µM]	-5	-1	-4
C[C@H](CO)N1C[C@H](C)[C@@H](CN(C)Cc2ccc3c(c2)OCO3)Oc2c(NC(=O)c3ccncc3)cccc2C1=O	·	2[16.7 µM]	-7	9	-6
CCn1c(Oc2ccccc2F)nc2c1c(=O)n(C)c(=O)n2C	-1	58*	?	0	9
C[C@@H]1CN([C@@H](C)CO)C(=O)Cc2cc(NC(=O)Nc3ccc4c(c3)OCO4)ccc2O[C@H]1CN(C)Cc1ccc2c(c1)OCO2	·	8[16.7 µM]	-10	25*	-6
CCC(=O)Nc1ccc2c(c1)C(=O)N(C)C[C@H](OC)[C@@H](C)CN(C(=O)C1CCC1)[C@H](C)CO2	·	·	-2	·	-14
N=C1S/C(=C\c2cccc3ccccc23)C(=O)N1c1ccc(F)cc1	-1	·	·	·	24
CCc1ccc(NC(=O)COc2ccc(/C=C(/C#N)c3nc4ccccc4[nH]3)cc2OC)cc1	-2	5	3	-6	·
COc1cc2oc(=O)cc(-c3cccc(-c4cccc(C)c4)c3)c2c(OC)c1OC	·	57*	-5	-2	1
COc1cc(Cn2c(-c3nonc3N)nc3ccccc32)ccc1C	-1	60*	·	·	·

Compound activity: PubChem BioAssay, Broad Institute
